Assay results as given in PubChem BioAssay (NCI).
Compounds without any hit were thinned out: in the full panel of roughly 79,000, 15% have a hit. A number with no mark means an inactive call. Activity calls are given as the source filed them. Rule as the data show it: active = growth inhibition above about 70%; inactive = the rest.

Key:
[1] = NCI Yeast Anticancer Drug Screen. Data for the rad50 strain (AID 155);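 also: 0% = growth of vehicle-only cultures of the same strain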; settings: S. cerevisiae rad50 strain growth inhibition, stronger effect = higher value
Outline: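 Cells are treated with compound, grown, and their growth is then scored against vehicle-only cultures of the same repair-deficient yeast strain.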

[2] = NCI Yeast Anticancer Drug Screen. Data for the mec2-1 strain (AID 157); settings: S. cerevisiae mec2-1 strain, stronger effect = higher value
Outline: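 Compounds were applied to mec2-1 yeast cells. Their growth was then compared with that of vehicle-treated cultures to give growth inhibition.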

[3] = NCI Yeast Anticancer Drug Screen. Data for the sgs1 mgt1 strain (AID 161);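 also: 0% = growth of cultures given vehicle only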; settings: S. cerevisiae sgs1 mgt1 strain, stronger effect = higher value
Outline: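 Compounds are added to genetically altered yeast, and growth is compared with cultures given vehicle alone to give percent inhibition.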

[4] = NCI Yeast Anticancer Drug Screen. Data for the cln2 rad14 strain (AID 165);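 also: 0% = growth equal to vehicle treated cultures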; settings: S. cerevisiae cln2 rad14 strain, stronger effect = higher value
Outline: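 Strain: cln2 rad14 yeast, altered in cell cycle control and DNA damage repair. Read-out: growth inhibition vs vehicle.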

[5] = NCI Yeast Anticancer Drug Screen. Data for the bub3 strain (AID 167); settings: S. cerevisiae bub3 mutant strain, stronger effect = higher value
Outline: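 Part of a panel of yeast mutants defective in DNA damage repair or cell cycle regulation. Each strain is grown with compound, and inhibition is calculated relative to solvent-treated cultures.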

[6] = NCI Yeast Anticancer Drug Screen. Data for the mlh1 rad18 strain (AID 175); settings: S. cerevisiae mlh1 rad18 strain growth inhibition, stronger effect = higher value
Outline: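 A repair-deficient yeast strain is exposed to test compound, and growth is scored relative to vehicle-treated controls.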

[7] = at 5.0 µM (retest, dose inferred, filed as 0.5)
[8] = at 50.0 µM (retest, dose inferred, filed as 5.0)

| SMILES | growth inhibition [1, 7] | growth inhibition [1, 8] | growth inhibition ([1]; at 50.0 µM) | growth inhibition [2, 7] | growth inhibition [2, 8] | growth inhibition ([2]; at 50.0 µM) | growth inhibition [3, 7] | growth inhibition [3, 8] | growth inhibition ([3]; at 50.0 µM) | growth inhibition [4, 7] | growth inhibition [4, 8] | growth inhibition ([4]; at 50.0 µM) | growth inhibition [5, 7] | growth inhibition [5, 8] | growth inhibition ([5]; at 50.0 µM) | growth inhibition [6, 7] | growth inhibition [6, 8] | growth inhibition ([6]; at 50.0 µM) |
| --- | --- | --- | --- | --- | --- | --- | --- | --- | --- | --- | --- | --- | --- | --- | --- | --- | --- | --- |
| CCOC(=O)C(=O)NNc1ccccc1 | 22% | 89% (active) | 97.8% (active) | 3% | 82% (active) | 94.8% (active) | 13% | 61% | 98.7% (active) | -1% | 57% | 92.7% (active) | 17% | 96% (active) | 97.5% (active) | 31% | 95% (active) | 98.9% (active) |
| Nc1c(Cl)[nH]c(C(F)(F)F)nc1=S | -2% | -7% | 5.2% | -7% | -1% | -4.75% | -9% | -7% | -2.45% | -7% | 4% | 15.3% | -3% | 10% | -9.45% | 0% | 1% | 23.3% |
| Cc1nc2c(cnn2C)cc1CCc1ccccc1 | 2% | 16% | 14.7% | 3% | 35% | 3.9% | 5% | 53% | 19.6% | 12% | 50% | 25.1% | 23% | 78% (active) | 76.1% (active) | 8% | 39% | 23.6% |
| O=C(C[n+]1cccc2ccccc21)c1ccc(-c2ccc(C(=O)C[n+]3cccc4ccccc43)cc2)cc1 | 3% | 32% | 62.2% | 50% | 23% | 50% | 2% | 36% | 46.5% | 2% | 24% | 31.9% | 1% | 44% | 45.6% | 4% | 53% | 86.3% (active) |
| O=[N+]([O-])c1c[nH]c2ncnc(SCc3ccccc3)c12 | 98% (active) | 98% (active) | 100% (active) | 99% (active) | 99% (active) | 99.3% (active) | 99% (active) | 99% (active) | 99.2% (active) | 86% (active) | 99% (active) | 94.3% (active) | 97% (active) | 99% (active) | 98.7% (active) | 98% (active) | 98% (active) | 98.9% (active) |
| O=C(C=P(c1ccccc1)(c1ccccc1)c1ccccc1)c1ccc(Cl)cc1 | 5% | 98% (active) | 98.8% (active) | 12% | 99% (active) | 99.2% (active) | 19% | 99% (active) | 99% (active) | -10% | 98% (active) | 98.7% (active) | 16% | 99% (active) | 98.5% (active) | -16% | 99% (active) | 99% (active) |
| O=C1CCCC1CN1CCOCC1 (configuration not stated) | 5% | 97% (active) | 75% (active) | -21% | 97% (active) | 75.7% (active) | -32% | 75% (active) | 82% (active) | 6% | 66% | 64.4% | -20% | 96% (active) | 84.5% (active) | -6% | 99% (active) | 83.5% (active) |
| C/C(=N/NC(=S)N1CCCCC1)c1cccc(/C(C)=N\NC(=S)N2CCCCC2)n1 | -13% | 93% (active) | 74.2% (active) | -1% | 95% (active) | 88% (active) | 6% | 96% (active) | 74.7% (active) | -10% | 94% (active) | 87.3% (active) | 8% | 94% (active) | 90% (active) | -3% | 95% (active) | 88.2% (active) |
| O=C1C(Cl)=C(Cl)C(=C2C(Cl)=C(Cl)C(=O)C(Cl)=C2Cl)C(Cl)=C1Cl | 98% (active) | 99% (active) | 99.5% (active) | 97% (active) | 100% (active) | 99.6% (active) | 91% (active) | 99% (active) | 99.5% (active) | 99% (active) | 99% (active) | 99% (active) | 79% (active) | 98% (active) | 99.5% (active) | 97% (active) | 99% (active) | 99.4% (active) |
| Cc1ccc(C)c(C(=O)CCN)c1 | -2% | 5% | 3.45% | 1% | 1% | -10.7% | 0% | -2% | 0.3% | 6% | 2% | 84.8% (active) | 7% | 8% | -5.3% | 2% | 6% | 3.55% |
| CCCCCCCCCCCC[S+](C)C | 31% | 52% | 44.9% | 23% | 80% (active) | 78.3% (active) | 36% | 83% (active) | 89.5% (active) | 17% | 26% | 41% | 41% | 74% (active) | 90.2% (active) | 30% | 76% (active) | 6.8% |
| C=CCc1cc([N+](=O)[O-])ccc1O | -4% | 80% (active) | 76.5% (active) | 1% | 85% (active) | 92.1% (active) | -2% | 87% (active) | 94.6% (active) | -3% | 85% (active) | 88.7% (active) | 3% | 85% (active) | 92.3% (active) | -4% | 93% (active) | 90.8% (active) |
| FC(F)(F)C(F)(F)C1(F)C(F)(F)C(F)(F)C(F)(F)C(F)(F)C1(F)F | -1% | -2% | 99.7% (active) | -2% | 1% | 99.5% (active) | -1% | -3% | 99.6% (active) | 1% | -8% | 97.2% (active) | 3% | 4% | 99.5% (active) | 2% | -2% | 99.2% (active) |
| Cc1cccc2nc3nc(Cl)c(Cl)nc3n12 | 4% | 76% (active) | 75.7% (active) | 17% | 82% (active) | 50.1% | 13% | 91% (active) | 64.5% | 7% | 54% | 51.5% | 8% | 36% | 51.4% | 26% | 95% (active) | 90.8% (active) |
| CCCCCCCC/C(C=O)=C\c1ccccc1 | -3% | -25% | 77.8% (active) | -21% | -2% | 72.8% (active) | -3% | 3% | 78.2% (active) | -1% | 7% | 45% | -11% | -19% | 64.8% | -3% | -13% | 77.9% (active) |
| CN(C)c1ccc(/C=C/c2ccnc3ccccc23)c(O)c1 | 0% | -6% | 57% | -4% | -4% | 28.6% | 0% | -6% | 58.9% | 3% | -3% | 34% | -4% | -6% | 40.9% | -8% | -2% | 68.8% |
| Cc1ccc(-c2oc(C=Nc3ccccc3)c([N+](=O)[O-])c2-c2ccc(C)cc2)cc1 | 11% | 72% (active) | 73.3% (active) | 13% | 70% (active) | 64.5% | 26% | 73% (active) | 70.9% (active) | 36% | 74% (active) | 42.2% | 46% | 95% (active) | 41.7% | 52% | 91% (active) | 75.8% (active) |
| Cc1c(N)ccc(O)c1C | 1% | 46% | 87.7% (active) | -1% | 30% | 90.9% (active) | -2% | 37% | 43.2% | -3% | 17% | 86.3% (active) | 1% | 41% | 96.8% (active) | 1% | 35% | 96.6% (active) |
| COc1ccc(/C=N/NS(=O)(=O)c2ccccc2)cc1 | 0% | -2% | 99.1% (active) | -2% | 4% | 99.3% (active) | 0% | 3% | 99% (active) | -10% | -7% | 98% (active) | 2% | 11% | 99.2% (active) | -2% | 7% | 99% (active) |
